# Compounds with a hit are over-represented: about 6% of the library has one in this group of screens.
# Tau ThT inhib: qHTS for Inhibitors of Tau Fibril Formation, Thioflavin T Binding | Microtubule-associated protein tau (Homo sapiens), P10636 | recombinant tau K18 P301L, heparin-induced fibrillization, ThT fluorescence | Potency, µM (titrated, usually from 57.4 µM), for the others: at the top dose activity, negative = inhibition, usual class: inhibitors | 270,000 compounds, 2.1% hits | AID 1460, 2008; further: nearly all actives have a fitted effect of over 55% in size
#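 In this qHTS, human K18 P301L tau is incubated with compound and heparin for 6 hr at 37 C, and Thioflavin T fluorescence then reports fibril load.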
# Tau fluor counter: Counterscreen qHTS for Inhibitors of Tau Fibril Formation, Fluorescence Polarization. tau K18 P301L (four-repeat tau fragment) Alexa594 fluorescence, heparin fibrillization. 280,000 compounds, 0.93% hits. AID 1463, 2008. Potency, µM (series often up to 57.7 µM), for inactives: at the top dose activity change, negative = decrease; further: nearly all actives have a fitted effect of over 55% in size
#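 Human K18 P301L tau (15 uM unlabeled plus 0.24 uM Alexa 594-labeled, final) in 100 mM sodium acetate pH 7 was mixed with compound and 20 uM heparin and incubated 6 hr at 37 C.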
# Sfp PPTase inh: qHTS Assay for Inhibitors of Bacillus subtilis Sfp phosphopantetheinyl transferase (PPTase). Biochemical Sfp PPTase activity, qHTS. Potency, µM, for the others: largest response in the series, negative = inhibition, actives largely listed as inhibitors. 310,000 compounds, 3.5% hits. AID 1490, 2009;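 further: the enzyme is Sfp with the accession as filed and its product quenches rhodamine fluorescence; 0% = enzyme reaction without inhibitor and -100% = no enzyme wells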
#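 After 15 min at room temperature with compound, 15 nM Sfp received 5 uM rhodamine-CoA plus 12.5 uM BHQ-2-ybbR (50 mM Hepes pH 7.6, 10 mM MgCl2). Rate came from the fluorescence difference over 30 min, ex 525/em 598 nm.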
# PLK1 PBD inh: qHTS for Inhibitors of PLK1-PDB (polo-like kinase 1 - polo-box domain): Primary Screen | Plk1 PBD binding of FITC phosphopeptide, fluorescence polarization | 360,000 compounds, 2.8% hits | Serine/threonine-protein kinase PLK1 (Homo sapiens), P53350 | Potency, µM, for the others: max response, negative = inhibition, usual class: inhibitors; further: series mostly up to about 57 µM; nearly all actives have a fitted effect of over 65% in size
# Target sequence (P53350 whole entry, looked up, the tested form may be a part): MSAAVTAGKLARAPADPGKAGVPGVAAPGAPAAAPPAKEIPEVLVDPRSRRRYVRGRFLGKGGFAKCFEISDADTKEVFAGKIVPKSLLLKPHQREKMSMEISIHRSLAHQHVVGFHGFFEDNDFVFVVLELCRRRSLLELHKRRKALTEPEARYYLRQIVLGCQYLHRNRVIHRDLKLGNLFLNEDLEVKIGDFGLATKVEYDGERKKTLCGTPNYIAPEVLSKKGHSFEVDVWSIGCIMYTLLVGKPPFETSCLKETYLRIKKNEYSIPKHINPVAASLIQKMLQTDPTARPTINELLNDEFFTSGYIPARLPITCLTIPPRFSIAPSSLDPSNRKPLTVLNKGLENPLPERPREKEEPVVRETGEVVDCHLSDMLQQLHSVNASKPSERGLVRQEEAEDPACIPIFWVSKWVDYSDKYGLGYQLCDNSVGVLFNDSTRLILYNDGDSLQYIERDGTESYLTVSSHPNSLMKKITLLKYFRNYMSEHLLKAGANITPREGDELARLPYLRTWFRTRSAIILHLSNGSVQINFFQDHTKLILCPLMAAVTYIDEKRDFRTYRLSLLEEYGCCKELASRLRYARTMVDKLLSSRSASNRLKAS
# VDR inh: Inhibitors of the vitamin D receptor (VDR): qHTS | VDR-SRC2-3 peptide fluorescence polarization, 2 h | Vitamin D3 receptor (Homo sapiens), P11473 | 400,000 compounds, 0.93% hits | Potency, µM, without a hit: max response, negative = inhibition, hits mostly inhibitors
#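 Signal is fluorescence polarization, reporting how far test compounds block the interaction of VDR with the SRC2-3 coregulator peptide after a 2 h room-temperature incubation.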
# Tau fibril FP: qHTS for Inhibitors of Tau Fibril Formation, Fluorescence Polarization. AID 1468, 2008. Potency, µM (highest dose often 57.7 µM), without a hit: at the highest dose activity, negative = inhibition, actives largely listed as inhibitors. 280,000 compounds, 0.39% hits. Microtubule-associated protein tau (Homo sapiens), P10636. K18 P301L tau heparin fibrillization, Alexa594 FP, 6 h; further: nearly all actives have a fitted effect of over 55% in size
#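 Recombinant K18 P301L […], labeled with Alexa 594 at 0.24 uM over 15 uM unlabeled; heparin inducer 20 uM final; 37 C, 6 hr; FP endpoint.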
# * = called active by the depositor; ? = inconclusive; / = not tested or not shown; [ ] = remark or other dose. The call rests on the fitted dose curve; in most records, active means well fitted curve in the direction sought with a large enough effect; inconclusive means small, poorly fitted or top-dose-only effect, or another doubt; inactive means no such curve, though single readings can be large; an effect the other way counts as inactive or inconclusive. Unless noted, on the % scale 0 is the no-effect control and ±100 the full control effect; potency means the concentration at half of the fitted maximal effect.
SMILES,Tau ThT inhib,Tau fluor counter,Sfp PPTase inh,PLK1 PBD inh,VDR inh,Tau fibril FP
O=C(CSc1nncc2ccccc12)Nc1cccc(C(=O)O)c1,/,9%,?,19µM*,-17%,-10%
CCNC(=O)NC(=O)COC(=O)c1ccccc1SCC(=O)NC(=O)NCC,?,7%,?,2.7µM*,?,-4%
Cc1nc(SCc2cccc(C(=O)O)c2)nc2c1CCCC2,-8%,2%,-9%,27µM*,-5%,-2%
COc1ccc(CNC(=O)c2cc(C3CC3)nc3c2cnn3C(C)C)cc1,/,/,/,10%,0%,/
Cn1c(SCC(=O)NC2CCCC2)nnc1-c1ccncc1,1%,7%,14%,3%,0%,5%
COCCNCc1ccccc1[N+](=O)[O-],/,/,/,-6%,-9%,/
CCOc1cc(-c2cc(-c3ccc(N)cc3)nc(N)c2C#N)ccc1O,?,14µM*[quencher],-1%,-24%,-12%,?
O=C(N=Nc1ccc(NOC(=O)c2ccccc2Br)cc1)c1ccccc1O,10µM*,?,79µM*,/,/,?
Oc1ccccc1CC=NC1CCCCC1,/,/,/,0%,-3%,/
CCCNC(=O)C1CC(=O)N(c2ccc(OCC)cc2)C1 (centres undefined),-3%,-3%,17%,1%,-19%,4%
O=C(OCn1ncc(Cl)c(Cl)c1=O)c1ccc(C(F)(F)F)cc1,32µM*,-12%,0%,-21%,20µM*,-13%
CN(CC(=O)Nc1ccc(Cl)c(Cl)c1)C(=O)CC1OC(=O)c2ccccc21 (centres undefined),/,/,/,3%,-12%,/
CN(C)CCCN1c2ccc3ccccc3c2Sc2cccc(Cl)c21,/,/,/,-10%,-20%,/
O=C(N/N=C\c1ccc(O)c([N+](=O)[O-])c1)c1ccccc1-n1cccc1,?,4%,0%,-15%,7%,5%
CCCn1cc(S(=O)(=O)CC(=O)N2CCc3ccccc32)c2ccccc21,-7%,-12%,-4%,30µM*,?,-10%
O=C(N/N=C/c1ccc(N2CCCC2)c([N+](=O)[O-])c1)c1cccnc1,14µM*,-24%,-3%,-1%,-9%,5%
O=c1nc(N/N=C/c2c[nH]c3ccccc23)cn[nH]1,/,-18%,50µM*,-5%,4%,-3%
CCn1c(SCC(=O)Nc2cc(C)ccc2F)nnc1-c1ccccc1O,0%,-6%,/,/,-23%,-3%
COc1ccc(-c2csc(C(NC(C)=O)c3ccccc3)n2)cn1 (centres undefined),/,/,/,-17%,/,/
CCCNC(=O)OC[C@H]1O[C@@H](CCO/N=C2/C[C@@H](O)[C@@H](O)[C@@H]3[C@@H]4C(=O)N(CC)C(=O)[C@H]4CC[C@@H]23)C=C[C@@H]1Oc1ccc(OC)cc1,-10%[11.5 µM],-5%[11.6 µM],7%,/,/,9%[11.6 µM]
O=c1c2c(-c3ccco3)csc2nc(SCc2cn3cccnc3n2)n1-c1ccccc1,?,-29%,18µM*,24µM*,-12%,-14%
COCCCNC(=O)CSc1nc2nc(C)c(Cc3ccccc3Cl)c(C)n2n1,-9%,-14%,/,/,-5%,-8%
O=S(=O)(NCc1ccco1)c1ccc(S(=O)(=O)N2CCCC2)cc1,6%,9%,3.2µM*,-4%,-10%,7%
Cc1c(NC(=S)NNC(=O)CCC(=O)O)c(=O)n(-c2ccccc2)n1C,-2%,-2%,45µM*,-6%,-8%,-1%
Cc1ccc(S(=O)(=O)n2c3ccc(Cl)cc3c3nc(C)sc32)cc1,-3%,-21%,-15%,27µM*,-14%,-10%
SMILES,Tau ThT inhib,Tau fluor counter,Sfp PPTase inh,PLK1 PBD inh,VDR inh,Tau fibril FP
C=CCn1c(-c2ccccc2)n[nH]c1=S,-6%,-14%,5µM*,8.4µM*,-10%,4%
CCCOc1ccc(C2c3c(oc4ccccc4c3=O)C(=O)N2c2nc(C)c(C(=O)OCC)s2)cc1 (centres undefined),-11%,-9%,/,/,-7%,0%
Cc1ccc(C(=O)O)cc1NC(=S)NC(=O)c1ccc(-c2ccc(Cl)cc2)o1,/,-19%,50µM*,?,-12%,1%
Cn1c(=O)c(=O)n(C)c2cc(S(=O)(=O)NCc3ccc(Cl)cc3)ccc21,6%,4%,19%,11µM*,?,5%
Nc1cccc2c1C(=O)N(C(=O)c1ccco1)C2=O,-13%,-1%,-15%,-19%,-1%,-1%
COc1cccc(C2C(C#N)=C(N)Oc3cc(C)n(Cc4ccco4)c(=O)c32)c1 (centres undefined),?,-17%,7.9µM*,-3%,-16%,2%
CCOC(=O)c1c(C)oc2c1c(C=NCc1ccccn1)c(O)c1ccccc12,13µM*,?,18µM*,-13%,-6%,-8%
O=S1(=O)C2CC3CCC2(CN1Cc1cccc(F)c1)O3 (centres undefined),/,/,16%,/,0%,/
O=C(O)CCCN1C(=O)/C(=C/C=C/c2ccco2)SC1=S,3.2µM*,1%,-12%,?,0%,?
COc1cccc(CN2CCC(C(=O)NC(C)c3cccc4ccccc34)CC2)c1 (centres undefined),/,/,/,-9%,/,/
S=C(Nc1cccc(Cl)c1)Nc1ccccc1Oc1ccccc1,-3%,?,9%,-7%,2%,?
CN=c1scc(-c2ccc(OC)cc2)n1/N=C(\C)c1cccnc1,11µM*,?,-21%,-8%,4%,1%
Cc1cccc(NC(=O)CN2C(=O)/C(=C3\SC(=S)N(CC4CCCO4)C3=O)c3ccccc32)c1 (centres undefined),/,/,-1%,0%,0%,/
COc1ccccc1-c1ccc2ncnc(NCCNC(C)=O)c2c1,/,/,13%,/,?,/
CCCc1ccc(OCC(=O)Nc2sc3c(c2C(=O)OC)CCCCC3)cc1,?,-9%,/,/,?,-15%
COc1ccccc1C(=O)Nc1ccc2oc(-c3ccc(F)cc3)nc2c1,?,-12%,50µM*,-9%,13%,1%
O=C(Nc1ccc(Cl)cc1)Nc1cnccn1,-3%,-19%,1%,30µM*,4%,-7%
COC(=O)c1c(NC(=O)Cc2coc3cc(C)ccc23)sc2c1CCCC2,?,-20%,/,/,6%,-10%
CC(=O)NC1=C(N(C)C2CCS(=O)(=O)C2)C(=O)c2ccccc2C1=O (centres undefined),25µM*,-22%,-9%,-8%,-21%,?
Clc1ccc2c(c1)-c1ccccc1C1=NCCN12,/,/,/,4%,/,/
O=C(NCCc1csc(-c2ccc(F)cc2)n1)c1cccs1,-10%,-7%,/,/,14%,-11%
C=CCn1c(Cc2nc3ccc(Cl)cc3[nH]2)n[nH]c1=S,?,-13%,50µM*,-25%,-4%,6%

# Screens from PubChem.
